Results on 77 molecules are retold here after PubChem BioAssay AID488969 (Vanderbilt High Throughput Screening Facility, 2010).

Over roughly 110,000 compounds, “z-score” has its median near -0.1; the highest 2% begin near 2. This excerpt belongs to a sample that is enriched for the highest values. The source made the active and inactive calls.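 How the source made its calls: active means z-score in the third read window above 3 or below -3; inactive means the rest.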

Sequence of Metabotropic glutamate receptor 8 (Rattus norvegicus) (P70579 whole entry, looked up): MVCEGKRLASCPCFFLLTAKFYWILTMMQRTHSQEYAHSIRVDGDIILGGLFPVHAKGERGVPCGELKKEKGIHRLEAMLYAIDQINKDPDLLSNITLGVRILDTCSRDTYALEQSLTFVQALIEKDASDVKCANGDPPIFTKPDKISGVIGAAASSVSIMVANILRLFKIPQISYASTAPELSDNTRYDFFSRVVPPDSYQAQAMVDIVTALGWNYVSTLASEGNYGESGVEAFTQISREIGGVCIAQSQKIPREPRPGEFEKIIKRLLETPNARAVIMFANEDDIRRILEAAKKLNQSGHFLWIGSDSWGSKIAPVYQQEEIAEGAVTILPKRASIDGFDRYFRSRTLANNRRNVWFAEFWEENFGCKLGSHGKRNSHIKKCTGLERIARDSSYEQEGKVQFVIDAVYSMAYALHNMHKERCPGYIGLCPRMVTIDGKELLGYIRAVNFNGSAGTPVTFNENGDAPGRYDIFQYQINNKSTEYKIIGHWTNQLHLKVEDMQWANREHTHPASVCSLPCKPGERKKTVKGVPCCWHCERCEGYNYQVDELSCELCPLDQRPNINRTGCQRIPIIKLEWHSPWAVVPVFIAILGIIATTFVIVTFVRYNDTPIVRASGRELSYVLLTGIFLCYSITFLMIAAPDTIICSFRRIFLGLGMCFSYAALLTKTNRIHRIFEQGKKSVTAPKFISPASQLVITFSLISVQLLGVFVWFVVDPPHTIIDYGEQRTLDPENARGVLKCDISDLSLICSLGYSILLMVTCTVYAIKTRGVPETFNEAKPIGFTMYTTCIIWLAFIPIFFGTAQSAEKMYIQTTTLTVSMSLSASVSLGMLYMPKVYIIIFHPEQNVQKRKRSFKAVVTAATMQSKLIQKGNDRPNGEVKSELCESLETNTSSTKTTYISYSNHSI

This assay addresses Metabotropic glutamate receptor 8 (Rattus norvegicus) (UniProt P70579). As to the kind of experiment: mGluR8 Gi/Go-coupled signaling modulation – cell-based, rat, thallium flux, HTS, primary screen (AID 488969). The following applies: HEK293 rat mGluR8, GIRK (G protein-gated inwardly rectifying potassium channel) thallium flux, FluoZin2; at 10 µM; stronger effect = higher value; submaximal glutamate (EC20) added with thallium.
Molecule `CCCS(=O)(=O)N1CCC(C(=O)N2CCCC2)CC1` yielded a z-score of -1.16.

For `Cc1nc(-c2ccccc2)sc1-c1n[nH]c(=S)n1C`, the z-score was 0.154.

In turn, `CN(C)CCCNc1oc(-c2ccc(Cl)cc2)nc1C#N` had a z-score of 1.35. Regarding `CCOc1ccc(NC(=O)CNC(=O)c2ccc(OC)c(OC)c2)cc1`, the z-score came to -0.166.

In turn, `CC(C)Oc1ccc(C(=O)NC2(C(F)(F)F)N=C3SCCN3C2=O)cc1` (configuration not stated) returned a z-score of 0.873.

In turn, `O=C(NCc1ccco1)c1cc(-c2cccc(Cl)c2)on1` showed a z-score of 0.0775.

Regarding `O=C(Nc1ccccc1-c1nc2ccccc2s1)c1ccco1`, the z-score is -0.0204. Turning to `Cc1ccc(-c2cc(C(=O)N3CCN(C(=O)c4ccco4)CC3)no2)cc1`, the z-score worked out at -0.304. In turn, `CCOc1ccc(C(CC(=O)O)NC(=O)c2sc3ccccc3c2Cl)cc1` (configuration not stated) came in with a z-score of -0.958. In turn, `CCOc1ccc(CC(=O)Nc2c(C(N)=O)oc3ccc(Br)cc23)cc1OCC` showed a z-score of -0.0702.

With `Cc1ccccc1C(=O)NNC(=O)C(=O)Nc1cccc(Cl)c1C`, the z-score was 6.02 (active). Consider `Clc1ccc(Cc2ccc(SCc3ccccc3)nn2)c(Cl)c1`, for which the z-score was 3.48 (active).

In the case of `CCS(=O)(=O)c1nc2ccccc2n1CC(=O)N1CCCCC1`, the z-score is 0.849. To `CCCOc1ccc(C(=O)NNC(=S)NC(=O)c2cc(-c3ccccc3)nc3ccccc23)cc1` belongs 0.558. To `O=C1CCCN1c1ccc(S(=O)(=O)NCCc2ccc(Cl)cc2)cc1` belongs 0.203; to `Cc1ccc(C)c(/C=N/NC(=S)NCCc2ccccc2)c1`, 1.17. As to `O=C(CC(=O)c1ccccc1O)c1ccc(F)cc1`, the z-score was 7.61 (active).

Turning to `N#Cc1c(-c2ccccc2)[nH]c(=S)[nH]c1=O`, the z-score was determined as -0.744. Under `Cn1c(SCC(N)=O)nnc1-c1ccccc1` stands 0.403.

`O=S(=O)(c1ccc(Nc2ccc3c(c2)OCO3)nc1)N1CCOCC1` yielded a z-score of 2.28.

`CCOC(=O)c1c(NC(=O)C2=C(C)NC(=S)NC2c2ccc(F)cc2F)sc(C)c1C` (configuration not stated) had a z-score of 0.556.

With `O=C(NCCCN1CCCC1=O)c1ccccc1NS(=O)(=O)c1ccc(Br)cc1`, the z-score is -0.938.

In turn, `O=C(Cc1ccccc1)Nc1nnc(-c2cccs2)s1` had a z-score of 0.154. To `Cc1cc(-c2n[nH]c(=S)n2/N=C/c2sccc2C)n[nH]1` belongs -0.362; to `O=C(O)Cc1c(O)ccc2ccccc12`, -0.0548; to `CC1CCCC(C)N1C(=O)CSc1nnnn1-c1cccc2c1CCCC2` (configuration not stated), -0.621. To `CCOc1ccc(Cc2c(Cl)nc(SC)nc2N(C)C)cc1` belongs -0.458. For the molecule `O=C(c1cc(-c2ccccc2)on1)N1CCCC1`, the z-score is 3.32 (active). For the molecule `COc1ccc(-c2nnc(SC(C)C(=O)Nc3ccc4c(c3)OCCO4)o2)cc1` (configuration not stated), the z-score turned out to be 1.65. Under `CCSc1ncnc2sc(C)c(C)c12` stands -0.112; under `COc1cc(NC(=O)CN(C)S(=O)(=O)c2ccc3c(c2)CCC(=O)N3)cc(OC)c1`, -0.176.

As for `CN1CCC(OC(=O)COc2ccc(C(C)(C)C)cc2)CC1`, the z-score is 0.712.

Regarding `CCOCCc1nnc(NC(=O)c2cccs2)s1`, the z-score was -0.0424.

On to `CCCCCCCC1CC(CSc2ncn[nH]2)OC1=O` (configuration not stated), for which the z-score is 5.73 (active). Take `Cc1ccccc1Cn1c(CN2CCc3ccccc3C2)nc2c1c(=O)n(C)c(=O)n2C`: the z-score was found to be -0.399. To `CCOC(=O)c1cc(C#N)c(Oc2ccc(F)cc2)nc1-c1ccccc1` belongs -0.0477; to `Cc1ccc(C(=O)NC(=S)N2CCN(c3ccc([N+](=O)[O-])cc3)CC2)cc1`, 0.426. For `Cn1c(N2CCCC2)nc2c1c(=O)n(Cc1ccc(Cl)cc1)c(=O)n2C`, the z-score is 3.05 (active). In turn, `O=C(CCC(NC(=O)OCc1ccccc1)C(=O)OCC(=O)N1CCCCC1)OCC(=O)N1CCCCC1` (configuration not stated) registered a z-score of 0.254.

Molecule `C=CCN(C)CC/C=C1\c2ccccc2CSc2ccccc21` returned a z-score of 1.99.

Molecule `O=C(COc1ccc(Br)cc1CO)Nc1ccccc1F` gave a z-score of -0.0395. Under `CC(=O)NCC(=O)N(c1ccccc1)C1(C(=O)NC2CCCCC2)CCCCC1` stands 0.432. For `CCOC(=O)c1cc(NC(=O)c2ccoc2C)cc(C(=O)OCC)c1`, the z-score was -2.39. To `Cc1nc2oc3c(NCc4ccccc4)ncnc3c2c2c1COC(C)(C)C2` belongs -0.383; to `C/C(N)=C(/C#N)C(=O)CN1CCCCC1`, 0.678. To `C/C(CC(O)c1ccc2ccccc2n1)=N/O` (configuration not stated) belongs 5.27 (active); to `O=C(CC1NCCNC1=O)OCCCc1ccccc1` (configuration not stated), 1.22; to `CC1CCN(C(=O)Cc2nn(C)c(=O)c3ccccc23)CC1`, 0.733.

In turn, `Cc1ccccc1C(=O)NC(=S)Nc1ccc(Oc2ccc(Cl)cc2)cc1` returned a z-score of 2.74. To `CO/N=C/c1ccc(Sc2ccc(C)cc2)c([N+](=O)[O-])c1` belongs -0.349. As to `O=C(CSc1ncccn1)Nc1ccc(N2CCOCC2)cc1`, the z-score is -0.202. The molecule `Cc1ccccc1-c1nnn(CC(=O)N2CCN(S(=O)(=O)c3ccc(Cl)cc3)CC2)n1` returned a z-score of -0.031. Under `Cc1ccccc1NC(=S)NC(=O)c1cc(-c2ccccc2)nc2ccccc12` stands 7.41 (active); under `CCOC(=O)c1ccc(Nc2ncnc3nc[nH]c23)cc1`, -0.0179; under `CC(C)CCOP(=O)(c1ccccc1)c1ccccc1`, -2.77. `COC(=O)CSC1=NS(=O)(=O)c2ccccc21` had a z-score of -2.06. `CCN(CC)c1ccc(NS(=O)(=O)c2ccc3c(c2)oc(=O)n3C)c(C)c1` returned a z-score of 0.308.

Molecule `Cc1csc(NC(=O)CSc2nc3ccccc3s2)n1` had a z-score of -0.293.

In turn, `COCCSc1ccccc1C(=O)Nc1ccncc1` yielded a z-score of 0.236. `Nc1cc2c(cc1C(=O)c1ccccc1)OCCO2` yielded a z-score of 0.199. `CCOC(=O)c1[nH]c(C)c(C(=O)NC2CCCCCC2)c1C` showed a z-score of 0.781. To `Cc1ccc(NC(=O)CCSCCC(=O)Nc2ccc(C)c(C)c2)cc1C` belongs -0.0616; to `S=c1[nH]nc(-c2ccncc2)n1/N=C/c1ccccc1`, -0.00784; to `CC(NC(=O)Cc1cccs1)C(c1cccs1)N1CCOCC1` (configuration not stated), -0.108. To `CCOC(=O)Cc1csc(NC(=S)NC(=O)c2ccc(C)cc2)n1` belongs 8.13 (active). Turning to `COc1cccc(CNCc2ccc(SC)cc2)c1OC`, the z-score is -0.19.

With `Nc1ccccc1SCC(=O)Nc1ccc(N2CCOCC2)cc1`, the z-score stood at 2.53.

In turn, `CSc1nnc(Nc2ccccc2C)s1` gave a z-score of -0.0316.

For the molecule `COc1cccc(N(CC(=O)NCc2cccnc2)S(C)(=O)=O)c1`, the z-score was 3.97 (active). With `OCCCCCN=c1cc(-c2ccccc2)oc2ccc(Cl)cc12`, the z-score is -0.493. Molecule `O=C(NC1CCCC1)C1CCN(c2nccs2)CC1` showed a z-score of 0.382.

Regarding `O=C(CN1C(=O)c2ccccc2C1=O)Nc1sc2c(c1C(=O)NCC1CCCO1)CCC2` (configuration not stated), the z-score was 4.33 (active). To `Cc1ccc2nc(NC(=O)CSc3nc4ccccc4o3)sc2c1` belongs 0.182; to `CCCCCCn1c2c(c(=N)c3c1CCC3)CCC2`, 1.81. Under `CC(C)(C)c1nnc(N/N=C/c2ccc(Br)cc2)n(N)c1=O` stands 0.0626; under `Cc1ccc(C(=O)CSc2nc3ccccc3c(=O)n2-c2ccccc2)s1`, 0.061; under `OC1(c2ccc3ccccc3c2)CCN(Cc2ccccc2)C1` (configuration not stated), 2.
